This excerpt belongs to a sample that is enriched for hits.
HT1080 IDH1KD tx: HT-1080 IDH1 knockdown cell toxicity (counter line) | HT-1080 IDH1 knockdown viability, ATP luminescence, 48 h | 360,000 compounds, 2% hits | AID 686971 | Potency, µM (highest dose often 46.1 µM), without a hit: top-dose activity, negative = toxicity, actives largely listed as cytotoxic;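 further: potency means the concentration at half of the fitted maximal effect; 0% = DMSO wells and -100% = cell-free medium wells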
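Viability of IDH1-knockdown HT-1080 fibrosarcoma cells was assessed by CellTiter-Glo after 48 h at 37 °C with titrated compound; concentration-effect curves were classified by fit quality and response size.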
IL-1B inflam inh: blocks inflammasome-driven IL-1 beta release; AID 743279; 360,000 compounds, 4.7% hits; activity change, % at 57.5 µM; THP-1 LPS/ATP IL-1B secretion, AlphaLISA, 16 h; hits give low values; in the data active means activity change below about -50%; inconclusive means mostly about -30% to -49%
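Secreted IL-1B measured by AlphaLISA bead assay after 16 h compound exposure of THP-1 cells; compounds (final up to 57.5 uM) added 1 h before LPS (250 ng/mL) and ATP (1.25 mM) stimulation; lower signal means less secretion.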
ALOX12 inh: inhibitors of human 12S-lipoxygenase ALOX12. 580,000 compounds, 1.1% hits. Potency, µM (doses to about 108 µM), without a hit: top-dose activity change, negative = inhibition, most hits filed as inhibitors. purified 12hLO, xylenol orange hydroperoxide absorbance; further: potency means the concentration at half of the fitted maximal effect
Target sequence (P18054 whole entry, looked up): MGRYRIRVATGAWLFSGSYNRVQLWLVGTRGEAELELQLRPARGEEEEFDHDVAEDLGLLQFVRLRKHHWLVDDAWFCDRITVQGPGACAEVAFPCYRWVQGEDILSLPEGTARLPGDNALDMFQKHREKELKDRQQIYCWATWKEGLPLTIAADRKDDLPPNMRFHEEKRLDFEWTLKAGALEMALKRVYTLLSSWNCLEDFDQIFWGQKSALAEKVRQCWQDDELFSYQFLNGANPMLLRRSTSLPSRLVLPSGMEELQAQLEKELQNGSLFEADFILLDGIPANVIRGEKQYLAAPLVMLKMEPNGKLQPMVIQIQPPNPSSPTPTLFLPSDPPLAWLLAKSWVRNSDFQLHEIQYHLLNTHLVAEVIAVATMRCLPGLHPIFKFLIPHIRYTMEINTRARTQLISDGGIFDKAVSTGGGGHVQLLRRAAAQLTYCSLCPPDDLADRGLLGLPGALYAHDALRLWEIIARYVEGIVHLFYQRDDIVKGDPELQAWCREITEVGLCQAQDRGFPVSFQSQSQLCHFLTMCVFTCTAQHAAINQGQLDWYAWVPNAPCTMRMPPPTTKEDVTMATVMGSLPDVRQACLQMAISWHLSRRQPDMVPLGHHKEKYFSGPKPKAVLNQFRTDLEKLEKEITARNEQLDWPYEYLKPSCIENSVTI
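Hydroperoxide product was detected by ferrous iron/xylenol orange as the 573 to 405 nm absorbance ratio. Arachidonic acid at 40 uM (final) was turned over for 30 min at room temperature by 150 nM human 12hLO, pH 7.0 Hepes buffer, after 15 min compound preincubation.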
DT40 TDP1 no CPT: qHTS for Inhibitors of human tyrosyl-DNA phosphodiesterase 1 (TDP1): qHTS in cells in absence of CPT | DT40 Tdp1-/- hTDP1 cells, no CPT, ATP luminescence, 48 h | Potency, µM (top dose mostly 46.2 µM), inactives show top-dose activity change, negative = growth inhibition, actives largely listed as inhibitors | 420,000 compounds, 15% hits; further: potency means the concentration at half of the fitted maximal effect; nearly all actives have a fitted effect of over 55% in size
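Cells were dispensed at 400 per well, compounds added by pin tool, plates incubated ≥48 hr at 37 °C, then CellTiter-Glo added for 30 min at room temperature before luminescence reading. Line: DT40 Tdp1-/- complemented with hTDP1; camptothecin omitted.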
TDP1 cell CPT: DT40-hTDP1 cell growth loss with CPT; chicken DT40 Tdp1-/-;hTDP1 cells + 20 nM CPT, ATP luminescence, 48 h; Potency, µM (top dose mostly 46.2 µM), for inactives: top-dose activity change, negative = growth inhibition, most hits filed as inhibitors; 420,000 compounds, 12% hits; AID 686979; further: potency means the concentration at half of the fitted maximal effect; nearly all actives have a fitted effect of over 55% in size
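Chicken DT40 Tdp1-/- cells complemented with human TDP1, 400 cells/well, exposed to compounds plus 20 nM camptothecin for at least 48 h at 37 C; viability read as ATP content by CellTiter-Glo luminescence.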
HT1080-NT tox: kills 2HG-producing HT-1080-NT fibrosarcoma cells | HT-1080-NT fibrosarcoma viability, CellTiter-Glo ATP luminescence, 48 h | Potency, µM (highest dose often 46.1 µM), for inactives: at the highest dose activity, negative = less viability, usual class: cytotoxic | 360,000 compounds, 1.6% hits | AID 686970;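 further: NT is the 2HG producing partner of a matched IDH1 knockdown line; potency means the concentration at half of the fitted maximal effect; 0% = DMSO-treated cells and -100% = media-only wells without cells; nearly all actives have a fitted effect of over 55% in size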
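Compounds were tested in concentration-response format on HT-1080-NT cells for 48 hours at 37 degrees C. Cell viability came from CellTiter-Glo luminescence; curves were classified by r2, response magnitude and activity.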
* marks the source's active call; other numbers are inactive results; ! = not confirmed by another sample; [ ] = remark or other dose. Unless noted, the call rests on the fitted dose curve; in most records, active means well fitted curve in the direction sought with a large enough effect; inconclusive means small, poorly fitted or top-dose-only effect, or another doubt; inactive means no such curve, though single readings can be large; an effect the other way counts as inactive or inconclusive. Unless noted, on the % scale 0 is the no-effect control and ±100 the full control effect.

For Fc1c(F)c(C(F)(F)F)c(F)c(F)c1N/N=C\c1cccs1 the results were HT1080 IDH1KD tx 3%[9.24 µM], IL-1B inflam inh -74*, ALOX12 inh inconclusive, DT40 TDP1 no CPT 18µM*, TDP1 cell CPT 16µM* and HT1080-NT tox inconclusive.
Cc1ccccc1C(=O)Nc1ccc(Cl)cn1 was read as HT1080 IDH1KD tx 2%, IL-1B inflam inh -1, ALOX12 inh -2%, DT40 TDP1 no CPT 21µM*, TDP1 cell CPT 16µM* and HT1080-NT tox 3%.
For CC(C)(CNC(=O)C1(c2ccc(F)cc2)CCC1)C(N)=O the results were ALOX12 inh -21%.
`CCc1ccc(Cn2nccc2NC(=O)c2nn(CC)c(=O)c3ccccc23)cc1` gave ALOX12 inh -8%.
CCc1ccccc1N(C)S(=O)(=O)c1ccc(-c2cc(C)no2)s1 was read as HT1080 IDH1KD tx inconclusive, IL-1B inflam inh 25, ALOX12 inh -12%, DT40 TDP1 no CPT 1.3µM*, TDP1 cell CPT 2.1µM* and HT1080-NT tox 12%.
For COc1ccc(C)cc1S(=O)(=O)N(CC(=O)Nc1ccc2c(c1)OCCO2)Cc1ccccc1 the results were HT1080 IDH1KD tx -28%, IL-1B inflam inh -7, ALOX12 inh 19%, DT40 TDP1 no CPT inconclusive, TDP1 cell CPT 10µM* and HT1080-NT tox -3%.
For CC(C)Oc1ccc(C(=O)N2C[C@@H]3CCN(C)C[C@]3(C(=O)O)C2)cc1 the results were ALOX12 inh 7%.
For C/C=C(/C)C(=O)O[C@@H]1[C@H](OC(=O)C=C(C)C)c2c(ccc3ccc(=O)oc23)OC1(C)C the results were HT1080 IDH1KD tx 1%, IL-1B inflam inh 24, ALOX12 inh 16%, DT40 TDP1 no CPT inconclusive, TDP1 cell CPT inconclusive and HT1080-NT tox 1%.
For CC(C)(C)c1ccc(NC(=O)C2CCCN2S(=O)(=O)c2ccc(F)cc2)cc1 (stereo not drawn) the results were ALOX12 inh -1%.
`CC1(Cc2ccc3c(c2)OCO3)C(=O)Nc2c(Cl)ccc(Cl)c21` (stereo not drawn) gave HT1080 IDH1KD tx inconclusive, IL-1B inflam inh 38, ALOX12 inh -11%, DT40 TDP1 no CPT 23µM*, TDP1 cell CPT inconclusive and HT1080-NT tox -1%.
O=c1[nH]c(=O)n(CCc2ccccc2)c2nccc(-c3ccccc3)c12 was read as ALOX12 inh 11%.
Screening O=C(NC1CCN(Cc2ccccc2)CC1)c1ccccc1C(=O)c1ccc(F)cc1 returned ALOX12 inh -26%.
`CCc1ccc(CNC(=O)c2c(C)oc3ncnc(N4CCOCC4)c23)cc1` gave ALOX12 inh -11%, DT40 TDP1 no CPT inconclusive and TDP1 cell CPT 13µM*.
`Cc1ccc(-n2c(SCC(=O)NC(C)c3cc4ccccc4o3)nnc2N2CCOCC2)cc1` (stereo not drawn) gave ALOX12 inh 0%.
Screening COc1cc(/C=N/n2cnnc2)ccc1Oc1nc(Cl)ncc1F returned HT1080 IDH1KD tx -1%, IL-1B inflam inh -18, ALOX12 inh 11%, DT40 TDP1 no CPT inconclusive, TDP1 cell CPT 16µM* and HT1080-NT tox 4%.
`CCc1noc(CN(CC)C(=O)c2ccccc2NCc2sccc2C)n1` gave ALOX12 inh 23%.
